Assay outcomes as filed in PubChem BioAssay.
Most compounds without a hit are left out; they make up all but 4% or so of the library.
GBA activity = Glucocerebrosidase | Lysosomal acid glucosylceramidase (Homo sapiens), P04062 | purified enzyme, resorufin glucoside fluorescence (screen aimed at inhibitors), 20 min | Potency, µM | actives 1.1% (n = 48,000) | AID 360, 2006; in the data active means potency below about 15 µM; inconclusive means mostly about 16 µM to 33 µM;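 further: the screen sought inhibitors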
Target sequence (P04062 whole entry, looked up): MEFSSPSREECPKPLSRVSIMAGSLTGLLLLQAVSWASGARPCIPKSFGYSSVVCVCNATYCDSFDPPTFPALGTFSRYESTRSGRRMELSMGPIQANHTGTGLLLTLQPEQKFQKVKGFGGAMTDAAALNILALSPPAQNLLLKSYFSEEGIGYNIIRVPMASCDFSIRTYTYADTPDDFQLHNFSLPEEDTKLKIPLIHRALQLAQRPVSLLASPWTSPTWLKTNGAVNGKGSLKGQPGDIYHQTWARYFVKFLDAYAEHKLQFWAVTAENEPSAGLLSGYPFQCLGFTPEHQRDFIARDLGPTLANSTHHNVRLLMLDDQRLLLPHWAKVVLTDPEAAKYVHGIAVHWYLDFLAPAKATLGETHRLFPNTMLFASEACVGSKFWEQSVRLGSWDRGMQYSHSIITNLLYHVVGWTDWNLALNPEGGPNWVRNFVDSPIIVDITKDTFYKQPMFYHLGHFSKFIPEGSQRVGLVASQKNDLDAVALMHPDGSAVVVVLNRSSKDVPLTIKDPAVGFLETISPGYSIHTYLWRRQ
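Compounds titrated against 0.2 nM normal enzyme, 30 uM resorufin beta-D-glucopyranoside substrate, citrate/phosphate buffer with taurocholate and tween-20, pH 5.9. Reaction ran 20 min at room temperature; fluorescence (Ex 548/Em 600) gave AC50.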
TSHR agonist = qHTS Assay for Agonists of the Thyroid Stimulating Hormone Receptor | Thyrotropin receptor (Homo sapiens), P16473 | HEK293-CNG-TSHR cells (CNG channel as cAMP sensor), membrane potential dye, cAMP | Potency, µM (top dose mostly 57.1 µM), for inactives: at the highest dose activation, hits mostly activators | actives 0.48% (n = 73,000) | AID 926, 2007; active means well fitted activation curve with a large enough effect in the main read-out, with a control signal flat, not every such curve was filed as active; inconclusive means small, poorly fitted or top-dose-only effect, or a change in a side signal; inactive means no such curve, though single readings can be large or run the other way; % of control where 0% means no effect;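 further: the control signal comes from parental cells without the receptor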
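HEK 293 cells stably expressing TSHR and a cAMP-gated CNG channel; parental CNG-only cells as counterscreen. Cells preloaded 60 min with membrane potential dye plus 100 uM RO 20-1724, then compound 30 min; fluorescence read at 590 nm.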
Bst PK mod = Pyruvate Kinase | purified pyruvate kinase, luminescence ATP production; ribose 5-phosphate activator present at AC10 | Potency, µM | actives 1.2% (n = 51,000) | AID 361, 2006; in the data active means potency below about 11 µM; inconclusive means mostly about 12 µM to 25 µM;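 the screen sought inhibitors and activators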;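 further: scaled between full activation by ribose 5 phosphate and full inhibition by luteolin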
HEK293 cAMP cs = qHTS Assay for Agonists of the Thyroid Stimulating Hormone Receptor: Activators of Intracellular cAMP Concentrations in Parental HEK 293; actives 2.5% (n = 73,000); Potency, µM (titrated, usually from 57.1 µM), inactives show top-dose activation, most hits filed as activators; parental HEK293 CNG cAMP sensor, membrane potential fluorescence; AID 938, 2007; active means well fitted activation curve with a large enough effect; inconclusive means small, poorly fitted or top-dose-only effect; inactive means no such curve, though single readings can be large or run the other way; further: % of control where 0% means no effect; nearly all actives have a fitted effect of over 55% in size
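Parental HEK 293 cells stably expressing a modified CNG channel (no TSHR) report cAMP rise as membrane depolarization. Membrane potential dye with 100 uM RO 20-1724 was loaded for 60 min at room temperature, then compound added for 30 min; fluorescence read at 590 nm.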
Active calls of the source: *; ? = inconclusive; . = no result given; ! = not confirmed by another sample; [ ] = another dose, or the depositor's remark. Potency means the concentration at half of the fitted maximal effect.

SMILES	GBA activity	TSHR agonist	Bst PK mod	HEK293 cAMP cs
C[C@]12CC[C@H](O)C[C@@H]1CC[C@H]1[C@H]2CC[C@]2(C)[C@H](C(=O)CO)CC[C@@H]12	.	?	.	4%
CC(=O)N(C1=NCCCS1)c1ccc(F)cc1	>77	?	>57	1.6µM*
C[C@H](CN(C)C)C(C#N)(c1ccccc1)c1ccccc1	.	1%[11.4 µM]	.	-4%[11.4 µM]
C[C@]1(O)CC[C@H]2[C@@H]3[C@@H](O)CC4=CC(=O)CC[C@@]4(C)[C@H]3CC[C@]21C	.	0%[11.4 µM]	.	10%[11.4 µM]
COC(=O)[C@@]1(Cc2ccc(F)cc2)[C@H]2c3cc(C(=O)N(C)C)[nH]c3C[C@H]2CN1C(=O)c1ccccc1	.	.	.	23%
Cc1cccc(-c2nc3ccccc3c(=O)n2-n2cccc2)c1	.	?	.	4µM*
N[C@@H](Cc1cc(O)c(O)cc1O)C(=O)O	.	6%	.	-4%
C=CCN1CC[C@@]23CCCC[C@@H]2[C@@H]1Cc1ccc(O)cc13	.	21%	.	11%
COc1cccc(N2CCN(Cc3ccc(Cl)cc3)CC2)c1	.	6%	.	8%
COc1cccc(N2CCN(Cc3cccc(Cl)c3)CC2)c1	.	25µM*	.	13%
COC(=O)c1c(C)oc2ccc(OC(=O)N3CCOCC3)cc12	>77	25µM*	>57	5%
COc1cc2c(cc1OC)[C@@]13CCN4C=C5CCO[C@H]6CC(=O)N2[C@@H]1[C@@H]6[C@H]5C[C@H]43	.	3%[11.4 µM]	.	-6%[11.4 µM]
O=C1CN=C(c2ccccc2)c2oc3ccc(Br)cc3c2N1	3.3*	?	>57	?
Oc1c(Cl)c(Cl)c(Cl)c(Cl)c1Cl	.	?	.	32µM*
Cc1cccn2c(=O)c3c(nc12)N1CCC(Cc2ccccc2)CC1C1(C3)C(=O)N(C)C(=O)N(C)C1=O (stereo unspecified)	6.3*	?	>57	20µM*
O=C(O)c1cc2ccccc2oc1=O	.	?	.	20µM*
CC(C)c1ccc2c(c1)CC[C@@H]1[C@@](C)(CN)CCC[C@@]21C	.	?	.	-30%
CCN1C[C@]2(C)CC[C@@H](O)[C@]34[C@@H]5CC6[C@@H](OC)C[C@@](O)([C@H]5[C@@H]6O)[C@@H](C[C@@H]23)[C@H]14	.	5%	.	1%
CN(C(=O)Cc1ccccc1)[C@H](CN1CCCC1)c1ccccc1	.	?	.	32µM*
O=C(c1cc2ccccc2oc1=O)N1CCC2(CC1)OCCO2	>77	-6%	>57	3%
Cc1ccc(NC(=[OH+])c2cc3ccccc3cc2O)c(C)c1.Cc1ccc(NC(=[OH+])c2cc3ccccc3cc2O)c(C)c1.[Ni]	.	-4%[11.4 µM]	.	-12%[11.4 µM]
c1ccc(N2CCCC3(CCNCC3)C2)nc1	.	?	.	16µM*
CN1C(=O)N(C)C(=O)C2(Cc3c(nc4ccccn4c3=O)N3CCC(Cc4ccccc4)CC32)C1=O (stereo unspecified)	13*	.	>57	13%
CN(C(=O)Cc1ccc(Cl)c(Cl)c1)[C@H](CN1CCCC1)c1ccccc1	.	?	.	32µM*
C[C@@H](Cc1ccc2c(c1)OC(C(=O)O)(C(=O)O)O2)NC[C@H](O)c1cccc(Cl)c1	.	.	.	21%
SMILES	GBA activity	TSHR agonist	Bst PK mod	HEK293 cAMP cs
Clc1ccc(CO[C@@H](Cn2ccnc2)c2ccc(Cl)cc2Cl)cc1	.	?	.	16µM*
CC(C)CCn1c(N)c(C(=O)OCC2CCCO2)c2nc3ccccc3nc21 (stereo unspecified)	>77	?	>57	20µM*
c1coc(CNc2ncnc3nc[nH]c23)c1	.	?	.	5µM*!
O=C(Nc1cccc(OC(=O)N2CCOCC2)c1)N1CCOCC1	>77	4%	>57	-2%
O=c1[nH]c2ccccc2n1CCCN1CCC(n2c(=O)[nH]c3cc(Cl)ccc32)CC1	.	?	>26	16µM*!
COC(=O)[C@@]1(Cc2ccccc2)[C@H]2c3cc(C(=O)N(C)C)n(C)c3C[C@H]2CN1C(=O)c1ccccc1	.	?	.	25µM*
CCCCn1c(NC(=O)c2ccco2)c(C(=O)OCC)c2nc3ccccc3nc21	>77	?	>57	6.3µM*
CCCCn1c(N)c(C(=O)OCC2CCCO2)c2nc3ccccc3nc21 (stereo unspecified)	>77	?	>57	?
COCCOC(=O)c1c(N)n(Cc2ccccc2)c2nc3ccccc3nc12	?	?	>57	16µM*
C[C@@]12Cc3cnc(-c4ccccc4)nc3C[C@@H]1CC[C@@H]1[C@H]3CC[C@@](C)(O)[C@]3(C)CC[C@@H]12	.	-1%[11.4 µM]	.	-9%[11.4 µM]
